Reference: PubChem BioAssay (NCI)
The panel holds about 83,000 compounds, 20% with a hit somewhere; the sample as a whole holds those more often.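 How to read the values: 0–100, growth inhibition (40 = 60% inhibited); 0, no net growth; -100 to 0, cell death (-40 = 40% of starting cells died; -100 = all dead).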 The source made the active and inactive calls. The calls were made as follows: active = growth percent below 10; inactive = the rest.

How the values were obtained:
Assay in all cases: NCI-60 one-dose screen, 48 h (100 = growth as untreated, 0 = no growth, -100 = all killed)
Details in all cases: 10 µM unless noted
NCI-H23 lung = tested on: NCI-H23 lung
NCI-H226 lung = tested on: NCI-H226 lung
NCI-H322M lung = tested on: NCI-H322M lung
HOP-62 NSCLC = tested on: HOP-62 NSCLC
NCI-H460 lung = tested on: NCI-H460 lung
HOP-92 NSCLC = tested on: HOP-92 NSCLC
NCI-H522 lung = tested on: NCI-H522 lung
A549/ATCC NSCLC = tested on: A549/ATCC NSCLC
786-0 renal = tested on: 786-0 renal
COLO 205 colon = tested on: COLO 205 colon

Measured: growth

COc1ccc(C(C)=C(c2ccc(OCCN3CCCCCC3)cc2)c2ccc(OCCN3CCCCCC3)cc2)cc1
active: NCI-H23 lung -40.3% | NCI-H226 lung -46.1% | NCI-H322M lung -11.7% | HOP-62 NSCLC -52.4% | NCI-H460 lung -57.2% | HOP-92 NSCLC -8.87% | NCI-H522 lung -52% | A549/ATCC NSCLC -35.9% | 786-0 renal -93.9% | COLO 205 colon -60.8%

CCOC(=O)c1c(NC(=O)c2ccc(C(F)(F)F)cc2)sc2c(CN3CCN(C)CC3)c(O)ccc12
inactive: NCI-H23 lung 56.4% | NCI-H322M lung 10.2% | HOP-92 NSCLC 24.2%
active: NCI-H226 lung -6.63% | HOP-62 NSCLC -78.6% | NCI-H460 lung -70.7% | NCI-H522 lung -21.3% | A549/ATCC NSCLC -74.8% | 786-0 renal -93.6% | COLO 205 colon -67.5%

Cc1ccc(S(=O)(=O)NCCCNc2nc(Nc3ccc(N4CCN(C)CC4)cc3)nc3ccsc23)cc1
inactive: NCI-H23 lung 75.6% | NCI-H226 lung 117% | NCI-H322M lung 52.7% | HOP-62 NSCLC 97.1% | NCI-H460 lung 18.5% | HOP-92 NSCLC 49.6% | A549/ATCC NSCLC 37.1%
active: NCI-H522 lung -5.6% | 786-0 renal -26.7% | COLO 205 colon -32.9%

O=c1[nH][nH]c(-c2ccc(F)cc2)c1-c1nc2ccccc2s1
inactive: NCI-H23 lung 89.9% | NCI-H226 lung 82.3% | NCI-H322M lung 88.7% | HOP-62 NSCLC 89.4% | NCI-H460 lung 92.2% | HOP-92 NSCLC 77.1% | NCI-H522 lung 92.9% | A549/ATCC NSCLC 111% | 786-0 renal 107% | COLO 205 colon 113%

O=S(=O)(NCCCNc1nccc(-c2[nH]c(-c3ccccc3)nc2-c2ccc(F)c(O)c2)n1)c1cccc2ccccc12
inactive: NCI-H23 lung 64.9% | NCI-H226 lung 68% | NCI-H322M lung 98.2% | HOP-62 NSCLC 76.8% | NCI-H460 lung 35.5% | HOP-92 NSCLC 32.6% | NCI-H522 lung 64% | A549/ATCC NSCLC 52.4% | 786-0 renal 59.8% | COLO 205 colon 111%

CCN(CC)CCOc1ccc(C(=C(C)c2ccc(OC)cc2)c2ccc(OCCN(CC)CC)cc2)cc1
active: HOP-62 NSCLC 4.72% | NCI-H460 lung 1.96% | HOP-92 NSCLC -4.16% | NCI-H522 lung -4.16% | 786-0 renal -51.1% | COLO 205 colon -56.5%
inactive: NCI-H23 lung 57.8% | NCI-H226 lung 61.2% | NCI-H322M lung 33.5% | A549/ATCC NSCLC 12.3%

COc1ccc(/C=N/NC(=O)CSc2nc(-c3cnccn3)cc(-c3cccs3)c2C#N)cc1OC
inactive: NCI-H23 lung 66.6% | NCI-H226 lung 47% | NCI-H322M lung 91.9% | HOP-62 NSCLC 77.1% | NCI-H460 lung 56.2% | HOP-92 NSCLC 37.8% | NCI-H522 lung 76.5% | A549/ATCC NSCLC 74.8% | 786-0 renal 53.1% | COLO 205 colon 107%

O=C1Nc2ccccc2/C1=N\c1nnc(-c2ccccc2)o1
inactive: NCI-H23 lung 91.8% | NCI-H226 lung 88.7% | NCI-H322M lung 86.8% | HOP-62 NSCLC 82.6% | NCI-H460 lung 99.2% | HOP-92 NSCLC 72.2% | NCI-H522 lung 88.4% | A549/ATCC NSCLC 103% | 786-0 renal 108% | COLO 205 colon 107%

CCN(CC)c1ccc(/C=N/NC(=O)c2ccc(S(N)(=O)=O)cc2)cc1
inactive: NCI-H23 lung 25.1% | NCI-H226 lung 45.1% | NCI-H322M lung 28.1% | HOP-62 NSCLC 18.6% | HOP-92 NSCLC 72.3% | NCI-H522 lung 18.7% | A549/ATCC NSCLC 26.1% | COLO 205 colon 11.1%
active: NCI-H460 lung 7.17% | 786-0 renal 9.66%

Cn1c(SCC(=O)c2ccc(F)cc2)nc2ccccc2c1=O
inactive: NCI-H23 lung 84.5% | NCI-H226 lung 93% | NCI-H322M lung 99.8% | HOP-62 NSCLC 93.6% | NCI-H460 lung 101% | HOP-92 NSCLC 61.3% | NCI-H522 lung 83.9% | A549/ATCC NSCLC 104% | 786-0 renal 96.8% | COLO 205 colon 123%

CC1=C(C)C(=O)C(Nc2ccc3c(c2)OCO3)=C(Br)C1=O
inactive: NCI-H23 lung 90% | NCI-H226 lung 93% | NCI-H322M lung 96.5% | HOP-62 NSCLC 92.9% | NCI-H460 lung 100% | NCI-H522 lung 96.5% | A549/ATCC NSCLC 102% | 786-0 renal 103% | COLO 205 colon 122%
active: HOP-92 NSCLC -22.9%

CCOC(=O)c1cccc(NC2=C(Cl)C(=O)C(C)=C(C)C2=O)c1
inactive: NCI-H23 lung 91.9% | NCI-H226 lung 100% | NCI-H322M lung 105% | HOP-62 NSCLC 103% | NCI-H460 lung 101% | HOP-92 NSCLC 54.2% | NCI-H522 lung 95% | A549/ATCC NSCLC 102% | 786-0 renal 105% | COLO 205 colon 122%

N#Cc1cccc(-c2cc(-c3ccc4c(c3)OCCO4)[nH]n2)c1
inactive: NCI-H23 lung 50% | NCI-H226 lung 72.2% | NCI-H322M lung 54.8% | HOP-62 NSCLC 43.5% | NCI-H460 lung 15% | HOP-92 NSCLC 75.5% | NCI-H522 lung 23.8% | A549/ATCC NSCLC 47.8% | 786-0 renal 63.4% | COLO 205 colon 20.2%

CNC(=O)c1cc(Oc2ccc3c(c2)sc2nc(-c4ccc(N(C)C)cc4)cn23)ccn1
inactive: NCI-H23 lung 35.5% | NCI-H226 lung 36.2% | NCI-H322M lung 48.1% | HOP-62 NSCLC 45.4% | HOP-92 NSCLC 37.9% | A549/ATCC NSCLC 23.4% | 786-0 renal 31%
active: NCI-H460 lung 8.23% | NCI-H522 lung 3.82% | COLO 205 colon 8.9%

COc1ccc(/C=N/NC(=O)c2c(N)nn(C)c2Nc2ccccc2)cc1Oc1ccccc1
inactive: NCI-H23 lung 90.4% | NCI-H226 lung 91.9% | NCI-H322M lung 89.4% | HOP-62 NSCLC 96.5% | NCI-H460 lung 102% | HOP-92 NSCLC 51.3% | NCI-H522 lung 93.8% | A549/ATCC NSCLC 89.1% | 786-0 renal 101% | COLO 205 colon 117%

O=C(CCCCCCN1CC(=O)N2[C@@H](c3cccs3)c3[nH]c4ccccc4c3C[C@H]2C1=O)NO
inactive: NCI-H23 lung 94.1% | NCI-H226 lung 107% | NCI-H322M lung 79.8% | HOP-62 NSCLC 91.2% | NCI-H460 lung 77.2% | HOP-92 NSCLC 69% | NCI-H522 lung 44.7% | A549/ATCC NSCLC 98.9% | 786-0 renal 103% | COLO 205 colon 93.1%

COc1ccc2sc(NC(=O)CCCCCCNC(=O)C(O)(O)C(F)(F)F)nc2c1
active: NCI-H23 lung 1.72% | NCI-H322M lung 4.96% | HOP-62 NSCLC -3.09% | NCI-H460 lung 7.12% | HOP-92 NSCLC -12.7% | NCI-H522 lung -42.7% | A549/ATCC NSCLC 2.41% | COLO 205 colon -69.9%
inactive: NCI-H226 lung 24.6% | 786-0 renal 13.1%

O=S(=O)(Oc1ccc(-c2cn3ccoc3n2)cc1)c1cccc(C(F)(F)F)c1
inactive: NCI-H23 lung 98% | NCI-H226 lung 93.5% | NCI-H322M lung 102% | HOP-62 NSCLC 104% | NCI-H460 lung 104% | HOP-92 NSCLC 91.7% | NCI-H522 lung 90.3% | A549/ATCC NSCLC 99.6% | 786-0 renal 99.9% | COLO 205 colon 115%

CCCCc1nc2c(N)nc3ccccc3c2n1Cc1cccc(CN)c1
active: HOP-92 NSCLC -0.82%
inactive: NCI-H23 lung 72.6% | NCI-H226 lung 87.1% | NCI-H322M lung 81.2% | HOP-62 NSCLC 57.3% | NCI-H460 lung 19.7% | NCI-H522 lung 72.7% | A549/ATCC NSCLC 69.5% | 786-0 renal 66.7% | COLO 205 colon 44%

O=C(/C=C/c1ccc(Cl)c(Cl)c1)Nc1ncc(Cc2ccc(Cl)c(Cl)c2)s1
active: COLO 205 colon 4.63%
inactive: NCI-H23 lung 70.4% | NCI-H226 lung 70.7% | NCI-H322M lung 58.5% | HOP-62 NSCLC 50.9% | NCI-H460 lung 28.3% | HOP-92 NSCLC 92.7% | NCI-H522 lung 40.4% | A549/ATCC NSCLC 53.5% | 786-0 renal 78.8%

COc1cc2oc(-c3cccc(NC(=O)c4cccc([N+](=O)[O-])c4)c3)cc(=O)c2c(OC)c1OC
active: HOP-62 NSCLC -36.4% | HOP-92 NSCLC -0.118%
inactive: NCI-H23 lung 69% | NCI-H226 lung 62.8% | NCI-H322M lung 82.4% | NCI-H460 lung 51.2% | NCI-H522 lung 58.5% | A549/ATCC NSCLC 43.8% | 786-0 renal 65.6% | COLO 205 colon 85.8%

C/C(=N\NC(=O)Nc1ccccc1)c1nnn(-c2ccc([N+](=O)[O-])cc2)c1C
inactive: NCI-H23 lung 94.7% | NCI-H226 lung 100% | NCI-H322M lung 99.1% | HOP-62 NSCLC 111% | NCI-H460 lung 108% | HOP-92 NSCLC 120% | NCI-H522 lung 99.9% | A549/ATCC NSCLC 107% | 786-0 renal 102% | COLO 205 colon 112%

Fc1cc(F)cc(NNC(=S)c2ccccc2)c1
active: HOP-92 NSCLC -16.7%
inactive: NCI-H23 lung 23.1% | NCI-H226 lung 49.7% | NCI-H322M lung 73.4% | HOP-62 NSCLC 58.4% | NCI-H460 lung 21.9% | NCI-H522 lung 37% | A549/ATCC NSCLC 31% | 786-0 renal 53.3% | COLO 205 colon 108%

C#C[C@]1(O)CC[C@H]2[C@@H]3CC=C4c5sc(N(C)c6ccccc6)nc5CC[C@]4(C)[C@H]3CC[C@@]21C
inactive: NCI-H23 lung 86.6% | NCI-H226 lung 96.4% | NCI-H322M lung 103% | HOP-62 NSCLC 101% | NCI-H460 lung 61.9% | HOP-92 NSCLC 139% | NCI-H522 lung 87.2% | A549/ATCC NSCLC 69% | 786-0 renal 57.1% | COLO 205 colon 66.8%

Cc1ccc(NC(=O)/C=C/c2ccc(OCCCOc3ccc4c(C)cc(=O)oc4c3)cc2)cc1
inactive: NCI-H23 lung 75.1% | NCI-H226 lung 56.8% | NCI-H322M lung 37.8% | HOP-62 NSCLC 48.5% | NCI-H460 lung 38.8% | HOP-92 NSCLC 35.7% | NCI-H522 lung 51.9% | A549/ATCC NSCLC 82.9% | 786-0 renal 44.3% | COLO 205 colon 82.2%
